Screening results (PubChem)
Compounds with a hit are over-represented: about 1% of the library has one in this group of screens.
TNFa cytotox – HUVEC cytotoxicity counter-screen, TNF alpha stimulated | actives 0.17% (n = 93,000) | cell count reduction, % at 2 µM | HUVEC TNFalpha-stimulated, Hoechst cell count, imaging;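 active = cell count reduction exceeding the screen mean by over 5 SD, scaled to untreated wells per plate, cut at about 78% in these data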;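 also: cells counted after 24 h of TNF alpha exposure following the 1 h pretreatment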
VCAM1 TNFa inh – reduces TNF alpha induced VCAM1 expression in HUVEC. inhibition, % at 2 µM. HUVEC TNFa-induced VCAM-1 immunofluorescence, high-content imaging. actives 0.48% (n = 95,000);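 active = inhibition above the batch mean plus 3 SD, with images confirmed as a hit by eye, cut at about 37% in these data; inconclusive = inhibition above that limit but hit not confirmed in images; inactive = inhibition not above that limit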
F-actin modifier – alters cytoskeleton assembly in HUVEC cells. HUVEC TNFa F-actin phalloidin imaging, high content. inhibition, % at 2 µM. actives 0.18% (n = 91,000). AID 836;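 active = inhibition above the batch mean plus 3 SD and confirmed as a hit by visual image inspection, cut at about 30% in these data, passing the limit was not always enough; inconclusive = above the inhibition threshold but rejected on visual inspection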
E-sel TNF inh – TNF alpha driven E-selectin expression inhibition; inhibition, % at 2 µM; HUVEC TNFa-induced E-selectin immunofluorescence, high content; actives 0.71% (n = 120,000); AID 1246;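 active = inhibition above the batch mean plus 3 SD, and confirmed as a hit on visual image review, cut at about 43% in these data; inconclusive = passes the inhibition cutoff but fails visual image review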
Numbers stand for hits; . = inactive; ? = inconclusive; / = not tested or not shown.

SMILES	TNFa cytotox	VCAM1 TNFa inh	F-actin modifier	E-sel TNF inh
CNC(=S)N/N=C(\C)c1ccc(N2CCOCC2)cc1	/	/	/	.
O=C(CSc1nnc(CNc2ccc(F)cc2)o1)N1CCCc2ccccc21	/	/	/	63
Cc1cccc(NC(=O)c2ccccn2)c1C	.	.	.	.
O=C1NCC(COc2cccc3ccccc23)O1 (stereo not given)	/	/	/	.
CCn1ccnc1C(O)c1cccc(OC)c1 (stereo not given)	.	.	64	.
Cc1ccc(S(=O)(=O)NNC(=O)c2sccc2-n2cccc2)cc1	.	.	.	62
O=C(CCl)Nc1cccc(Oc2ccccc2)c1	/	/	/	.
Cc1ccc2[nH]c3c(c2c1)CCCC3=O	.	.	.	.
CCOC(=O)c1sc2nc(COC(=O)c3c(F)cccc3F)[nH]c(=O)c2c1C	/	/	/	.
COc1ccc(CCN(C)c2ccc(S(=O)(=O)N3CCCC3)cn2)cc1OC	/	/	/	76
COc1ccc([N+](=O)[O-])cc1NC(=O)c1ccc(-n2nc(C)cc2C)cc1	/	/	/	.
O=C(N/N=C/C(Br)=C\c1ccccc1)c1n[nH]c2c1CCC2	.	91	.	.
Cc1ccccc1NC(=S)N1CCC(NC(=O)c2ccco2)CC1	/	/	/	.
CCN1CCC2(CC1)C(C#N)=C(N)Oc1c2sc2nc(C)cc(C)c12	.	84	.	.
Cc1cc(C)nc(SCc2ccc(C(=O)NNC(=O)Nc3cccc(Cl)c3)cc2)n1	/	/	/	.
COc1ccccc1C(=O)NC(CCSC)C(=O)OCC(=O)NC(=O)NCc1ccco1 (stereo not given)	/	/	/	97
CCOC(=O)c1cnn(-c2nc(-c3ccc(C)cc3)cs2)c1C(F)(F)F	.	96	.	/
CCOC(=O)C1(Cc2ccccc2Cl)CCN(Cc2csc(C(C)=O)c2)CC1	/	/	/	.
COc1ccc(N2CCN(C(=O)C(C)(C)Oc3ccc(Cl)cc3)CC2)cc1	78	.	.	/
CCC(C)NS(=O)(=O)c1ccc(OCC(=O)NCc2ccco2)cc1 (stereo not given)	.	.	.	.
CCn1c(SCC(=O)Nc2ccc(C(=O)OC)cc2)nnc1-c1cccs1	.	55	.	.
Cc1cccc(OCCCC(=O)O)c1	.	.	.	65
CS(=O)(=O)c1ccc(Cl)c(NC(=O)c2ccc3ccccc3c2)c1	/	/	/	64
Cc1ccc(C)c(NC(=S)NC(NC(=O)Cc2cccc3ccccc23)C(Cl)(Cl)Cl)c1 (stereo not given)	/	67	.	.
Cn1c(SCc2cccc([N+](=O)[O-])c2)nc2c(c1=O)SCC2	/	/	/	.
SMILES	TNFa cytotox	VCAM1 TNFa inh	F-actin modifier	E-sel TNF inh
COc1cc(C2C(C#N)=C(N)Oc3cc(N(C)C)ccc32)cc2c1OCO2 (stereo not given)	.	97	.	/
COC(=O)CCc1nc2ccccc2[nH]c1=O	.	.	.	.
C=CCn1c(SCC(=O)Nc2ccccc2OC)nnc1-c1ccccn1	.	.	.	.
CN(C)c1nnnn1-c1ccccc1Oc1ncc(C(F)(F)F)cc1Cl	/	/	/	.
COC(=O)c1c(NC(=O)C2COc3ccccc3O2)sc2c1CCN(Cc1ccccc1)C2 (stereo not given)	/	/	/	63
O=C(CN(CCO)c1ccccc1)Nc1ccc(Cl)c(S(=O)(=O)N2CCOCC2)c1	/	/	/	.
Cc1cc(S(=O)(=O)NCCN2CCOCC2)c(C)s1	.	.	65	.
COc1cccc(C(C)N(C)Cc2nc(-c3ccoc3)oc2C)c1 (stereo not given)	/	/	/	.
C/C=C/Cn1c(N2CCCCCC2)nc2c1c(=O)[nH]c(=O)n2C	.	.	.	74
C/C(=N\NC(=O)c1cccc(C)c1)c1ccc(N2CCOCC2)cc1	.	.	.	100
O=C(Nc1ccc(F)cc1)C1=CC(=O)N2CCN=C2S1	/	/	/	.
CCCC(=O)C1=C(O)C(C(=O)OC)C(C)(C)CC1=Nc1ccc(OC)cc1 (stereo not given)	/	/	/	.
CCn1cc(C(=O)O)c(=O)c2cc(F)c(N3CCN(C(=O)Nc4ccccc4)CC3)cc21	/	/	/	.
CCc1cccc(NC(=O)C(NC(=O)C2CCCCC2)C(C)C)c1 (stereo not given)	/	/	/	.
COC(=O)c1cc2sccc2n1CC(=O)N1CCCc2ccccc21	.	.	.	/
O=C1CC(Sc2nnc(-c3ccccc3O)o2)C(=O)N1c1ccccc1 (stereo not given)	/	/	/	70
CC1Nc2ccccc2C(=O)N1NS(=O)(=O)c1ccccc1 (stereo not given)	/	/	/	.
O=C(O)CCC(=O)Nc1ccc(Br)c(Cl)c1	.	.	.	75
CN(C)c1nc(C=C(C#N)C#N)c(Cl)n1-c1ccc(F)cc1	/	/	/	87
CCOC(=O)c1cc2c(=O)n3ccccc3nc2n(CCCOC)c1=NC(C)=O	.	.	.	.
CCOc1ccc(Nc2cc(C)nc(N3CCOCC3)n2)cc1	.	.	.	.
O=C(O)CN1C(=O)C2(OCCCO2)c2ccccc21	.	.	.	.
CCC(=O)NCc1nc2ccccc2n1Cc1ccccc1F	.	.	.	65.3
COc1ccc(OC)c2sc(NC(=O)CCS(=O)(=O)c3ccccc3)nc12	.	50	.	93
Cc1nc(C(C)NC(=O)CCc2nnc(CCCc3ccccc3)o2)c(C)s1 (stereo not given)	/	/	/	.
SMILES	TNFa cytotox	VCAM1 TNFa inh	F-actin modifier	E-sel TNF inh
CCOC(=O)Cc1c(C)nc(Cc2ccc(OC(C)C)cc2)[nH]c1=O	/	/	/	.
S=C(Nc1cccc2ccccc12)N1CCN(c2ncccn2)CC1	.	.	.	.
Cc1ccc2[nH]c3c(c2c1)CCC3=O	.	50	.	.
COc1ccc(OCC2CNC(=O)O2)cc1 (stereo not given)	/	/	/	96.0
COc1ccc(/C=N/OCC(=O)N2CC3(C)CC2CC(C)(C)C3)cc1 (stereo not given)	.	.	.	.
COC(=O)c1cc2oc(C)cc2n1CC(=O)N1CCCc2ccccc21	.	.	.	71
Cn1cnnc1-c1cccc(NC(=O)c2cc(F)c(F)cc2Cl)c1	/	/	/	.
COc1ccc(Cn2nnnc2C(c2cccs2)N2CCSCC2)cc1 (stereo not given)	88	87	.	/
COc1c(Cl)cc(Cl)cc1C(=O)Nc1ccc(NC(C)=O)cc1	/	/	/	64
CCOC(=O)c1ccc(NC(=O)c2cn(CCC#N)nc2-c2ccc3c(c2)OCCO3)cc1	/	/	/	.
O=C(CNC(=O)c1ccc(S(=O)(=O)N2CCCC2)cc1)N/N=C/c1c(Cl)cccc1Cl	/	/	/	.
COc1cc(N2CCCC2)c(OC)cc1/C=c1/sc2nc3ccccc3n2c1=O	.	.	31	/
CC(C)(C)NC(=O)C(c1ccncc1)N(Cc1ccc(F)cc1)C(=O)c1ccc(-c2ccccc2)[nH]1 (stereo not given)	/	/	/	.
O=C(NCc1nnc(SCC(=O)N2CCCc3ccccc32)o1)c1ccco1	/	/	/	.
Cc1c(C(=O)N2CCN(c3ccccc3F)CC2)sc2ncn(CC(=O)N3CCOCC3)c(=O)c12	.	.	88	.
COc1cc(NC(=S)NC(C)=O)ccc1NC(=O)C(C)C	95	.	.	/
CC1=C([N+](=O)[O-])C(c2ccccc2)C2=C(N1)c1ccccc1C2=O (stereo not given)	.	44	.	.
CCOC(=O)c1cnc2ccc(C(=O)OC)cc2c1Nc1cccc(C(=O)O)c1	/	/	/	.
CCc1ccc(C(=O)/C=C/c2ccc([N+](=O)[O-])o2)cc1	.	49	.	.
CN(C(=O)COC(=O)CNC(=O)c1ccc(Cl)cc1Cl)c1ccccc1	/	/	/	.
